Screening data deposited in PubChem BioAssay by several laboratories.
The list is not random: actives were taken first. Their share in the collection is about 2.8%.
Mcl1 Bid PPI: Mcl-1/Bid binding inhibitors, primary screen, biochemical, TR-FRET, 1536-well; Induced myeloid leukemia cell differentiation protein Mcl-1 (Homo sapiens), Q07820; TR-FRET Mcl-1/Bid-Dy647 peptide binding; inhibition, % at 21.7 µM; 220,000 compounds, 0.97% hits;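 active = compounds that cut the binding signal by more than half at the single screening dose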;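 note: His-tagged Mcl-1 with europium anti-His antibody binding Bid BH3 peptide; 0% = Mcl-1 plus peptide wells and 100% = peptide-only wells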
Target sequence (Q07820 whole entry, looked up): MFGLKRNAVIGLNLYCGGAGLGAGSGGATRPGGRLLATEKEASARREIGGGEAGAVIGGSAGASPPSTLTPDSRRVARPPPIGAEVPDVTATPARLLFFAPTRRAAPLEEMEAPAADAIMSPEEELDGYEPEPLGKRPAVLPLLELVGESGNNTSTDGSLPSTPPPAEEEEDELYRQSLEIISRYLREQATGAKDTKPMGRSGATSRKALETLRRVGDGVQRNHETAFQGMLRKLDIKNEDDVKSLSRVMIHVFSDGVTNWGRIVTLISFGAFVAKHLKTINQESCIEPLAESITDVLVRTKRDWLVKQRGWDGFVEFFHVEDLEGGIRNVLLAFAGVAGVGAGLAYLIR
Mcl1-Noxa inh: Mcl-1/Noxa binding inhibitors, primary screen, biochemical, TR-FRET, 1536-well. Induced myeloid leukemia cell differentiation protein Mcl-1 (Homo sapiens), Q07820. TR-FRET Mcl-1/Noxa peptide binding, 2 h. inhibition, % at 21.7 µM. 220,000 compounds, 1.5% hits;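 active = compounds that cut the protein-peptide binding signal by more than 50% relative to plate controls in a single-dose test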;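 note: His-tagged Mcl-1 with rhodamine Noxa BH3 peptide and terbium anti-His antibody; 0% = Mcl-1 plus Noxa peptide wells and 100% = peptide-only wells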
Calpain2 inh: inhibitors of pig calpain II, primary screen, biochemical, fluorogenic peptide substrate, 1536-well. purified calpain II, 30 min. inhibition, % at 16 µM. 220,000 compounds, 0.37% hits;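 active = inhibition above about 50%, limit read from the data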
L929 necroptosis: inhibitors of zVAD-triggered necroptosis, primary screen, L929 cells; 220,000 compounds, 0.38% hits; L929 zVAD necroptosis rescue, ATP luminescence, 24 h; with zVAD 60 µM; viability rescue, % at 10 µM; AID 1377, 2008;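 active = activation, scaled between plate controls, above about 75%, limit read from the data; inactive = activation under that limit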;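 note: 0% = zVAD with DMSO and 100% = DMSO alone without zVAD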
Bim-Mcl-1: inhibitors of Bim peptide binding to Mcl-1, primary screen, biochemical, bead-based flow cytometry, multiplex | Bim peptide-Mcl-1 binding | inhibition, % at 10 µM | 190,000 compounds, 0.1% hits | Induced myeloid leukemia cell differentiation protein Mcl-1 (Homo sapiens), Q07820 | AID 1009, 2008; in the data active = inhibition above about 40%;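 note: 0% = no compound tracer wells and 100% = peptide blocker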
TNF necrop inh: inhibitors of TNF-alpha triggered necroptosis, primary screen, cell-based, Jurkat FADD-/-, single concentration; activation (protection from cell death), % at 10 µM; 220,000 compounds, 0.068% hits; Jurkat FADD-/- TNF necroptosis rescue, ATP luminescence, 24 h; 0 = TNF only, 100 = no-TNF cells;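 active = activation, meaning protection from cell death, of at least 50% relative to plate controls; inactive = activation below 50%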;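 note: necroptosis triggered by 40 ng/mL TNF-alpha added together with compound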
zVAD death conf: inhibitors of zVAD-triggered necroptosis in L929, confirmation, L929 cells, duplicate runs; shares compounds with L929 necroptosis; L929 zVAD-induced necroptosis rescue, ATP luminescence, 24 h; activation (protection from necroptosis), % at 10 µM; 760 compounds, 16% hits;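 active = mean protection from necroptosis of at least 50% over duplicate tests; inactive = mean protection below 50%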;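 note: 0% = cells with zVAD alone and 100% = vehicle cells without zVAD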
An asterisk follows results filed as active; i = inactive; · = not tested or not shown.

SMILES | Mcl1 Bid PPI | Mcl1-Noxa inh | Calpain2 inh | L929 necroptosis | Bim-Mcl-1 | TNF necrop inh | zVAD death conf
CN1CCN(CCC(=O)Nc2ccc(OCc3ccccc3)cc2)CC1 | -28 | 12 | -6 | 7 | -5 | 1 | ·
CC(=O)N(C(C)=O)c1ncc2c([nH]c3ccccc32)c1C#N | 7 | 13 | -202 | 87* | -1 | -11 | 44
O=C(Nc1cccc(Cl)c1)N1N=CCC1c1ccccc1 (centres undefined) | -22 | -6 | -1 | 89* | · | 92* | 85*
N#C/C(=C(/O)COC(=O)CCc1ccc(S(=O)(=O)N2CCOCC2)cc1)c1nc2ccccc2[nH]1 | -24 | 62* | -241 | 78* | 3 | 9 | 13
O=C(OCn1ncc(Br)c(Br)c1=O)c1ccc(F)cc1 | -4 | 16 | 23 | 113* | 0 | -24 | 136*
COc1ccc(/C=C/C(=O)OCC(=O)NCc2ccco2)c(OC)c1 | -22 | 16 | -21 | 2 | -2 | 0 | ·
Cn1nnnc1SCc1ccc(Cl)cc1 | -5 | 5 | -24 | 83* | -1 | 32 | 8
C=CCn1c(=NC(=O)c2ccc(S(=O)(=O)N3CCc4ccccc4C3)cc2)sc2cc(S(N)(=O)=O)ccc21 | 46 | -146 | -167 | 1 | -6 | 3 | ·
O=C(OCn1ncc(Cl)c(Cl)c1=O)c1cccc(C(F)(F)F)c1 | -11 | -1 | -17 | 99* | -3 | -17 | 21
CC1=CSC2=NC(=O)/C(=C/c3cccc(OC(=O)c4ccco4)c3)C(=N)N12 | 10 | 33 | 34 | 0 | -5 | -1 | ·
CCOc1ccc(NC(=O)Nc2ccc3nccnc3c2)cc1 | -18 | 11 | -55 | 92* | 6 | -4 | 1
CCCCCn1c(N)c(-c2nc3ccccc3s2)c2c([N+](=O)[O-])nn(CC)c(=O)c21 | -6 | -6 | -55 | 1 | -1 | -1 | ·
O=C(NC(NC1CCS(=O)(=O)C1)C(=O)c1cccs1)c1ccccc1 (centres undefined) | 2 | 8 | 10 | 0 | -6 | -1 | ·
CC1CCCN(C(=O)C2CCN(S(=O)(=O)c3cccc4cccnc34)CC2)C1 (centres undefined) | -3 | -7 | 7 | 0 | 1 | -1 | ·
Cc1ccc(S(=O)(=O)N2CCN(Cc3ccccc3C(F)(F)F)CC2)cc1 | 35 | 0 | 10 | 0 | -4 | -2 | ·
COc1ccc(CC(=O)Nc2ccc(-c3cn4ccc(C)cc4n3)cc2)cc1 | -40 | -3 | -37 | 81* | -2 | 2 | 24
COc1ccc(/C=C/C(=O)OCC(=O)Nc2c(C)cccc2C)cc1 | -26 | -1 | -34 | 4 | 0 | 0 | ·
O=C1NC(=S)N/C1=C/c1cccc([N+](=O)[O-])c1 | 6 | 4 | 25 | 3 | 5 | 1 | ·
O=C(Nc1ccc(Cl)cc1)N(C1=NCCC1)c1ccc(OC(F)F)cc1 | -1 | -4 | 4 | 0 | -1 | 1 | ·
Cc1cccc(C2=N/C(=C\c3cccs3)C(=O)O2)c1 | 1 | 17 | 17 | -1 | -3 | -2 | ·
O=C(NC(=S)Nc1nc2c(s1)CCCC2)c1ccc(C(=O)c2ccccc2)cc1 | -20 | -2 | -22 | 0 | -1 | 0 | ·
CCCC(=O)n1nc(-c2cccnc2)nc1NCc1ccccc1 | -24 | 9 | -1 | 79* | -2 | 2 | 1
Cc1[nH][nH]c(=O)c1C(c1c(C)[nH][nH]c1=O)c1cn(C)c2ccccc12 | -84 | 6 | 19 | 80* | 0 | -3 | 23
CC(=O)Nc1ccc(NC(=O)Nc2ccc(C)c(C)c2)cc1 | -2 | 3 | -6 | 80* | -1 | -3 | 1
CCCC(=O)Nc1nc2ccc(S(N)(=O)=O)cc2s1 | -25 | 1 | -32 | 80* | -2 | 0 | 1
SMILES | Mcl1 Bid PPI | Mcl1-Noxa inh | Calpain2 inh | L929 necroptosis | Bim-Mcl-1 | TNF necrop inh | zVAD death conf
O=C(c1cccc([N+](=O)[O-])c1)n1nc(-c2ccccc2)nc1NCc1ccccc1 | 0 | -5 | 22 | 80* | -9 | 4 | 3
COCCn1c(=NC(=O)/C=C/c2ccccc2)sc2cc(NC(C)=O)ccc21 | 43 | 30 | -231 | 81* | -8 | -4 | 7
Nc1cc(C(=O)OCC(=O)NC(c2ccccc2)c2ccccc2)ccc1Cl | -15 | 17 | 0 | 85* | -6 | -1 | 36
COc1ccc(/C=C/C(=O)c2ccc[nH]2)cc1OC | -5 | -3 | -32 | 89* | 0 | 20 | 42
COc1ccc(-c2cc(-c3ccccc3)nc(SCC(=O)Nc3ncc(C)s3)c2C#N)cc1 | -105 | -122 | -73 | 1 | -3 | 2 | ·
Cc1ccc(-n2cc(C(C)(C)C)[nH]c2=S)cc1 | -61 | -5 | -9 | 0 | 2 | -3 | ·
N#CNC1=NCN(Cc2ccccc2)CN1 | -26 | 19 | 26 | 1 | 2 | 0 | ·
Cc1ccc2nc(/C(C#N)=C\c3ccc(Oc4ccc([N+](=O)[O-])cn4)cc3)[nH]c2c1 | 17 | -14 | -9 | 4 | -3 | 9 | ·
O=C(Nc1nccs1)c1ccc(-c2ccc(F)cc2)o1 | -10 | 15 | 6 | 83* | 6 | 5 | 1
COc1ccc(C(=O)Nc2cc(C)on2)cc1S(=O)(=O)N1CC(c2ccccc2)CC1=O (centres undefined) | -28 | 11 | -39 | 0 | -4 | 3 | ·
O=C(Nc1cccc(S(=O)(=O)NC2=NCCCCC2)c1)c1cccnc1Cl | -61 | -20 | 18 | 2 | · | 1 | ·
CN(C)S(=O)(=O)c1cccc(N=C2NN=C(c3ccccc3)CS2)c1 | -36 | 34 | 6 | 2 | -2 | -1 | ·
CCCN1C(=O)/C(=C/c2ccc3c(c2)OCO3)NC1=S | -15 | 13 | 17 | 87* | 7 | 46 | 90*
Cc1ccc(NC(=O)C(OC(=O)c2ccc(NC(N)=O)cc2)c2ccccc2)cc1Cl (centres undefined) | -26 | 13 | -20 | 85* | -2 | 8 | 70*
Fc1cccc(Cl)c1CNn1cn[nH]c1=S | -24 | -1 | -12 | 1 | 11 | 1 | ·
Cc1ccc(S(=O)(=O)c2nc(NN(C)C)sc2Cl)cc1 | -14 | 10 | 18 | 0 | -2 | -1 | ·
CN1CCN(C2=C(Cl)C(=O)N(C3CCCCC3)C2=O)CC1 | -42 | 4 | 1 | 2 | -1 | -11 | ·
Nc1c2c(=O)oc(-c3ccccc3)cc2nn1-c1ccccc1 | -13 | 9 | -126 | 90* | 1 | -15 | 27
CC(C)c1ccc(NC(=O)c2sccc2-n2cccc2)cc1 | -19 | -10 | 9 | 84* | -1 | 3 | 25
COc1cc(-c2nc3ccccn3c2/N=C/c2ccccc2)ccc1O | -20 | 14 | i | 0 | -5 | -6 | ·
